# Luciferase inh: qHTS Assay for Inhibitors of Firefly Luciferase. Luciferin 4-monooxygenase (Photinus pyralis), P08659. purified firefly luciferase, luminescence, 8 min. Potency, µM (top dose mostly 57.1 µM), for the others: top-dose activity change, negative = inhibition, usual class: inhibitors. 72,000 compounds, 2.2% hits; active means well fitted inhibition curve with a large enough effect; inconclusive means small, poorly fitted or top-dose-only effect; further: on the % scale 0 is the no-effect control and ±100 the full control effect; nearly all actives have a fitted effect of over 40% in size
# Target sequence (P08659 whole entry, looked up): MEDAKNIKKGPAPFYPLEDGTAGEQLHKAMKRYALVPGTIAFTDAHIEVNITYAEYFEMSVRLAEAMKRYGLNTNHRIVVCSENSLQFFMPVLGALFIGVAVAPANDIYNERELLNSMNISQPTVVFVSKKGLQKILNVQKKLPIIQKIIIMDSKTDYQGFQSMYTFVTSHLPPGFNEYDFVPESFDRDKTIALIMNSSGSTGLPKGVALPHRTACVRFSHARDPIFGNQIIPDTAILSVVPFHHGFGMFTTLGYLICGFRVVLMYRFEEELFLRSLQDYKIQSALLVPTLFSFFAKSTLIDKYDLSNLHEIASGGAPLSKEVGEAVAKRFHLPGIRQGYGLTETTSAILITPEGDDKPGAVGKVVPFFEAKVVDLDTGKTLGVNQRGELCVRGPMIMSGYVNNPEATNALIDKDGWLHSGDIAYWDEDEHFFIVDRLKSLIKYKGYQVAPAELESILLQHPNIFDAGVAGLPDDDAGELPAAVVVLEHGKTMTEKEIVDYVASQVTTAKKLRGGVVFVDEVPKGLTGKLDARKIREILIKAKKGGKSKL
#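 Compounds were tested as concentration series (qHTS) against purified P. pyralis luciferase with luciferin and 10 uM ATP in 50 mM imidazole pH 7.2, 50 mM KCl, 7 mM MgCl2, 0.01% Tween 20, 0.05% BSA. Luminescence was read after 8 min at ambient temperature.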
# PK Bst: Pyruvate Kinase | 51,000 compounds, 1.2% hits | Potency, µM | purified pyruvate kinase, luminescence ATP production; ribose 5-phosphate activator present at AC10; in the data active means potency below about 11 µM; inconclusive means mostly about 12 µM to 25 µM;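 the screen sought inhibitors and activators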;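 further: scaled between full activation by ribose 5 phosphate and full inhibition by luteolin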
# GBA activity: Glucocerebrosidase; Lysosomal acid glucosylceramidase (Homo sapiens), P04062; purified enzyme, resorufin glucoside fluorescence (screen aimed at inhibitors), 20 min; Potency, µM; 48,000 compounds, 1.1% hits; AID 360, 2006; in the data active means potency below about 15 µM; inconclusive means mostly about 16 µM to 33 µM;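 further: the screen sought inhibitors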
#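 Compounds titrated against 0.2 nM normal enzyme, 30 uM resorufin beta-D-glucopyranoside substrate, citrate/phosphate buffer with taurocholate and tween-20, pH 5.9. Reaction ran 20 min at room temperature; fluorescence (Ex 548/Em 600) gave AC50.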
# * marks the source's active call; other numbers are inactive results; i = inactive; ? = inconclusive; · = not tested or not shown; [ ] = another dose, or the depositor's remark. Hits are enriched below; roughly 3.4% of the tested compounds scored in any of these assays. Potency means the concentration at half of the fitted maximal effect.
SMILES,Luciferase inh,PK Bst,GBA activity
CC(C)(C)NC(=O)c1ccccc1-c1nc(-c2ccccc2Cl)no1,20µM*,·,>77
COc1ccc(OC)c([C@H]2Nc3ccccc3NC3=C2C(=O)CC(C)(C)C3)c1Br,-8%[11.4 µM],·,·
COc1cccc(Cn2c(=O)c(CCc3ccccc3)nc3cncnc32)c1,0%[11.4 µM],·,·
CC(NC(=O)COC(=O)CCNC(=O)c1ccco1)C12CC3CC(CC(C3)C1)C2 (stereo not drawn),3%,>57,i
OCCN(CCO)c1ncnc2nc[nH]c12,-1%[11.4 µM],·,·
CC(=O)Nc1cccc(-c2nnc(-c3ccccc3)o2)c1,?,?,14*
O=C(c1ccc2c3c(cccc13)CC2)N1CCN(c2ncccn2)CC1,1%,6*,>77
CCOc1ccc2nc(NC(=O)CSc3nnc(-c4ccncc4)n3CC3CCCO3)sc2c1 (stereo not drawn),2.5µM*,4.7*,>77
CO[C@H]1[C@@H](OC(N)=O)[C@H](O)[C@@H](Oc2ccc3c(O)c(NC(=O)c4ccc(O)c(CC=C(C)C)c4)c(=O)oc3c2C)OC1(C)C,7%[25.5 µM],·,·
O=C(Nc1cccc(Cl)c1)Nn1cnnc1,3%[11.4 µM],·,·
O=C(O)CC[P+](c1ccccc1)(c1ccccc1)c1ccccc1,0%[11.4 µM],·,·
Cc1ccc(N2CCN(CCC(=O)O)CC2)cc1,1%[11.4 µM],·,·
C(=N\n1cnnc1)/c1cn(-c2cccs2)nc1-c1ccccc1,25µM*,?,·
COc1ncc2nc(-c3cc(F)cc(F)c3)c(=O)n(CCc3ccccc3)c2n1,0%[11.4 µM],·,·
CCOC(=O)c1c(N)sc(C(=O)Nc2ccc3c(c2)OCO3)c1C,0.79µM*,1*,>77
O=C(Nc1nc2ccccc2[nH]1)c1ccc(F)cc1,3.2µM*,3.1*,>77
COc1cc(C(=O)O)ccc1OCC(=O)N1CCOCC1,1%,>57,>77
Cc1cc(NCCN2CCOCC2)n2ncc(-c3ccc(Cl)cc3)c2n1,1%,>57,i
COCc1nnc(NC(=O)CCc2ccccc2)s1,1%,>57,>77
Cc1cc(C)n(-c2ccc(C(=O)Nc3ccccn3)cc2)n1,13µM*,i,>77
Cc1cccc(-c2noc(-c3ccccc3C(=O)NCC3CCCO3)n2)c1 (stereo not drawn),16µM*,·,>77
COc1ncc2nc(-c3ccccc3)c(=O)n(C3CC3)c2n1,2%[11.4 µM],·,·
CN(Cc1cc(Br)cc(Br)c1O)Cc1c(O)ccc2ccccc12,0%[11.4 µM],·,·
Oc1cc(O)cc(/C=C\c2ccc(O)c(O)c2)c1,13µM*,·,·
Cc1c(C(=O)N2CCc3ccccc3C2)sc2nc(-c3ccccc3)cn12,-1%,>57,>77
SMILES,Luciferase inh,PK Bst,GBA activity
COc1cc2c(cc1O)CCC1C2CC[C@@]2(C)C1CC[C@@H]2O (stereo partly drawn),3%,·,·
COc1ccc(-c2oc3ccc(C)cc3c(=O)c2O)cc1OC,-2%[11.4 µM],·,·
CC[C@@H]1CC(=O)N(SC[C@H](N)C(=O)O)C1=O,1%[11.4 µM],·,·
CC(=O)Nc1ccc(C(=O)Nc2ccc3c(c2)OCO3)cc1,-15%,>57,i
COc1ccc(-c2ccc(SCC(=O)N3CCOCC3)nn2)cc1,13µM*,i,>77
O=C(c1ccc2c(c1)OCO2)n1nnc2ccccc21,2%,·,·
NC(=O)c1cc(Br)cc2c3c([nH]c12)CCCC3,-2%,0.69*,?
N#C/C(=C\c1ccc(O)c(O)c1)C(=O)OCCc1cccs1,-10%,·,·
N#Cc1c(NC(=O)CSc2nnc(-c3ccccc3O)n2-c2ccccc2)sc2c1CCCC2,0%,>57,10*
CN1CCc2cc3c(cc2C(=O)Cc2ccc4c(c2C1)OCO4)OCO3,2%[11.4 µM],·,·
O=C(N/N=C1/C[C@@H](O)[C@@H](O)[C@@H]2[C@@H]3C(=O)N(Cc4ccc5c(c4)OCO5)C(=O)[C@H]3CC[C@@H]12)OCc1ccccc1,1%[11.4 µM],·,·
O=C(Nc1cccc(OC(=O)c2ccco2)c1)c1ccco1,-6%,>57,>77
C[C@@]12C=CC(=O)C=C1CC[C@@H]1C2=CC[C@]2(C)[C@@H]1CC[C@H]2C(=O)CN1CCN(c2cc(N3CCCC3)nc(N3CCCC3)n2)CC1,1%,·,·
N#Cc1cccc(NC(=O)N2CC[C@@]3(CCCN(C(=O)c4cc(C(F)(F)F)cc(C(F)(F)F)c4)C3)C2)c1,0%[11.4 µM],·,·
O=S(=O)(c1cccc2c(I)cccc12)N1CCCNCC1,-11%,·,·
COc1ccc2c(c1)Cc1sc(NC(C)=O)nc1-2,13µM*,?,>77
Cc1cc(C)nc(N2CCC(C(=O)O)CC2)n1,1%,>57,>77
CC1=C(C#N)C(c2cn(-c3ccccc3)nc2-c2cccs2)C(C#N)=C(C)N1,2%,>57,i
CN1CCC2(CC1)CCN(C(=O)c1ccncc1)CC2,-2%[11.4 µM],·,·
COc1ccc(-c2nc3cnc(N4CCN(C)CC4)nc3n(Cc3cccs3)c2=O)cc1,0%[11.4 µM],·,·
C(=C\c1ccccc1)/CN1CCN(c2ncnc3c2oc2ccccc23)CC1,13µM*,i,>77
CC(C)=NO[C@@H](C)c1cn([C@H](CO)Cc2ccccc2)nn1,0%[11.4 µM],·,·
COc1ccc2[nH]cc(CCNc3ncncc3-c3cccc(C#N)c3)c2c1,1%[2.29 µM],·,·
c1ccc(-n2ncc3c(NCC4CCCO4)ncnc32)cc1 (stereo not drawn),-27%[25.5 µM],i,·
O=C(Oc1ccc2c(c1)OCO2)c1ccncc1,-1%,>57,>77
SMILES,Luciferase inh,PK Bst,GBA activity
COc1cccc(-c2csc(NC(C)=O)n2)c1,-28%,·,>77
C=CCN1CCc2c(cc(O)c(O)c2Cl)[C@H](c2ccccc2)C1,2%,·,·
CCc1ccc(CCC(=O)O)nc1,-1%[11.4 µM],·,·
N=c1sc2ccccc2n1CCS (tested in a mixture with another compound),2%[11.4 µM],·,·
Cc1cc(C(=O)COC(=O)c2n[nH]c3ccccc23)c(C)n1C,13µM*,?,>77
C[C@@]12CCC(=O)C=C1CC[C@@H]1[C@@H]2[C@H](O)C[C@]2(C)[C@@H]1CC[C@]2(O)C(=O)COC(=O)CCC(=O)O,0%,·,·
Cc1cccc(-n2ncc3c(NCCCn4ccnc4)ncnc32)c1,-30%,·,·
CCc1ccc(C2=Nn3c(nnc3-c3cccs3)SC2)cc1,3%,i,8.2*
CCN1C(=S)SC(=O)C1=C1C=C(C)OC(C)=C1,-5%,>57,·
COc1ccc(N2CCN(c3oc(-c4ccccc4OC)nc3C#N)CC2)cc1,2%,·,>77
c1ccc2oc(SCc3nc4ccccc4s3)nc2c1,16µM*,·,>77
Cc1nc2cnc(Nc3ccccc3)nc2n(CCc2ccccc2)c1=O,-7%[11.4 µM],·,·
Cn1c(-c2ccc(F)cc2)cnc1SCC(=O)N1CCCCC1,16µM*,·,>77
COC(=O)CSc1nc(N)c2c3c(sc2n1)CCCC3,13µM*,?,·
COc1cccc(-c2nc(-c3ccccn3)no2)c1OC,?,i,>77
Cc1cc(C)n(-c2ccc(C(=O)Nc3ccc4c(c3)OCCO4)cc2)n1,13µM*,i,?
CN(C(=O)c1ccco1)c1nnc(C23CC4CC(CC(C4)C2)C3)s1,20µM*,·,·
Cc1noc(C)c1-c1nccc(N2CCN(C)CC2)n1,-3%[2.29 µM],·,·
FC(F)(F)c1ccccc1-c1cc(N2CCNCC2)ncn1,0%[2.29 µM],·,·
CCNc1nc(NCC)n2c(SCc3nc4ccccc4c(=O)[nH]3)nnc2n1,0%,7*,>77
CC(C)Oc1cccc(C(=O)Nc2ccc(NC(=O)c3ccco3)cc2)c1,-2%,>57,11*
c1ccc(-c2cc(-c3nc(-c4ccccn4)no3)c3ccccc3n2)cc1,-5%,·,·

# Bioassay records deposited in PubChem BioAssay by National Center for Advancing Translational Sciences (NCATS).
